Compounds with a hit are over-represented: about 3.8% of the library has one in this group of screens.
H9c2 protect = cardioprotection against H2O2-induced cell death, primary screen, uHTS, H9c2 cells, ATPLite luminescence | H9c2 cardiomyocytes, H2O2 injury protection, 2 h | 0.63% of 360,000 active | AID 588492, 2011 | protection from H2O2 cell death, % at 20 µM;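 active means compounds giving at least 50% protection of heart cells from peroxide-induced death in the single-dose screen, raw or plate-pattern-corrected value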
FAS-TE inh = FAS thioesterase domain inhibitors, primary screen, biochemical, fluorescence intensity, uHTS; 0.67% of 360,000 active; inhibition, % at 15 µM; recombinant FAS-TE, OMFH fluorogenic substrate, fluorescence endpoint; Fatty acid synthase (Homo sapiens), P49327;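 active means compounds whose normalised, plate-corrected inhibition of enzyme fluorescence in the single-dose primary screen is 50% or more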
Target sequence (P49327 whole entry, looked up, the tested form may be a part): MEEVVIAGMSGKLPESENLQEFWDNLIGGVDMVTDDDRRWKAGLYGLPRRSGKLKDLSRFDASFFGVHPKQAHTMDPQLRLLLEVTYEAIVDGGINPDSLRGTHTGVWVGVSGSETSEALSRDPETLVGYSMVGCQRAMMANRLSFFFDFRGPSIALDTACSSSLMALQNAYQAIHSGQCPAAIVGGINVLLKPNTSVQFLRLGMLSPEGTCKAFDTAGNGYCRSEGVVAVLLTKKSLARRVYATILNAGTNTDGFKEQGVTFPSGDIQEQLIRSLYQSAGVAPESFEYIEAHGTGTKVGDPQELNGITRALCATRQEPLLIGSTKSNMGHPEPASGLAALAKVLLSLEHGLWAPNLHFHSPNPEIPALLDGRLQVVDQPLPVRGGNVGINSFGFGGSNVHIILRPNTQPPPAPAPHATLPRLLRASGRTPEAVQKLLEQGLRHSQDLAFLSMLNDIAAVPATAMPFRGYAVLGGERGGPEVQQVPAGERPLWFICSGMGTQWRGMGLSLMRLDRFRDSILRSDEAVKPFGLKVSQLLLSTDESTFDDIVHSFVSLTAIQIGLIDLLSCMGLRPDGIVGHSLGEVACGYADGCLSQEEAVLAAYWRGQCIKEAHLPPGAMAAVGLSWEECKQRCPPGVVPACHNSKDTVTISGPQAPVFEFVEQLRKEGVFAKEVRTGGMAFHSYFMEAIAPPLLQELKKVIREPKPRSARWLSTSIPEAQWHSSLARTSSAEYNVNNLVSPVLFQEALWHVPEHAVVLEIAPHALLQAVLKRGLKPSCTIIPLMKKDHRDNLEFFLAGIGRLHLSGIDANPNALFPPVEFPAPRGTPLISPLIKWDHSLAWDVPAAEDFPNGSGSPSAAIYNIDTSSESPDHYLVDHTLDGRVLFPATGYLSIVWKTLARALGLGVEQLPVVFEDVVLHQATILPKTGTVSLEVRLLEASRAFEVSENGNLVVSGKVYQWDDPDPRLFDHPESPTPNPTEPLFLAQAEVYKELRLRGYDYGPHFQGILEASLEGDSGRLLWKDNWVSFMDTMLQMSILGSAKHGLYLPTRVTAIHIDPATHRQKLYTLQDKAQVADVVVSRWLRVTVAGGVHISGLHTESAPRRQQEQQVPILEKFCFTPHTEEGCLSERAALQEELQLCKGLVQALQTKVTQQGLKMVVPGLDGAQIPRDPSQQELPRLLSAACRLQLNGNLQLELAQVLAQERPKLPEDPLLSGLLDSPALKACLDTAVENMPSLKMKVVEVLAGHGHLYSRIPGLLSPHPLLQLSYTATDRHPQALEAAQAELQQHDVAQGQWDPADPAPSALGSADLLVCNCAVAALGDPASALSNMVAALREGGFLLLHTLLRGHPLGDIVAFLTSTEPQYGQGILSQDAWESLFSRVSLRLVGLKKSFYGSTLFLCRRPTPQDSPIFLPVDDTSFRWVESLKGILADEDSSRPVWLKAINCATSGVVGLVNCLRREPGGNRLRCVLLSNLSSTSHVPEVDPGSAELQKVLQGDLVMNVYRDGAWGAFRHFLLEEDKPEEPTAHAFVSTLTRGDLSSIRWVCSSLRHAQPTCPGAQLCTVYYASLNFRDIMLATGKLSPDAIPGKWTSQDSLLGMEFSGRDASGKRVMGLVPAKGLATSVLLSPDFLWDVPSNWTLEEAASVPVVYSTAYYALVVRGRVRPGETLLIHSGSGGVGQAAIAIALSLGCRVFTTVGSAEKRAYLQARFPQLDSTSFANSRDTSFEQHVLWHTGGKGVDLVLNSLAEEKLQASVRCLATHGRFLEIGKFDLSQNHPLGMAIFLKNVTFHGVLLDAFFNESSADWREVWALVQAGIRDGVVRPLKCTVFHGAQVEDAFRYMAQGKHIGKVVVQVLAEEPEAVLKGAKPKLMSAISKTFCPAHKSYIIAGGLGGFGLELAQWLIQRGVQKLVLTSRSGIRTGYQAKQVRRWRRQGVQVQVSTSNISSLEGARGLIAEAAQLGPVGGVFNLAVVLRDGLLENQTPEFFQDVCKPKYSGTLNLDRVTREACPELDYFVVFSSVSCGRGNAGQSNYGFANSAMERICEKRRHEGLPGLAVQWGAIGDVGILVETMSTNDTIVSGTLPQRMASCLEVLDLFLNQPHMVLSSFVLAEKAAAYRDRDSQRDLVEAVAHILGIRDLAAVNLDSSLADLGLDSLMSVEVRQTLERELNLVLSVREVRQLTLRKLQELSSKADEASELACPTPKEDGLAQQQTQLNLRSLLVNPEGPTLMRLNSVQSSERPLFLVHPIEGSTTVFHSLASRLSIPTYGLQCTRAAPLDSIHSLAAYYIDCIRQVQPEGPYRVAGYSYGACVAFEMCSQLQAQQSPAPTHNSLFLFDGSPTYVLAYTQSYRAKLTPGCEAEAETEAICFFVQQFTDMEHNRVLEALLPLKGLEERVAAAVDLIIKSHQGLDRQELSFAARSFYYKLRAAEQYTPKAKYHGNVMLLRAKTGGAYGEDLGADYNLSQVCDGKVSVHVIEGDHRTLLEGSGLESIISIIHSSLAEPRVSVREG
aDG glyco up = activators of alpha-DG glycosylation, primary screen, uHTS, Pro5-aDG cells, AlphaScreen; 0.22% of 360,000 active; alpha-DG glycosylation AlphaScreen (IIH6); 0% Pro5, 100% B10-LARGE cell signal; AID 624168, 2012; activation, % at 10 µM;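 active means activation of at least 8% versus controls, or a plate z-score of at least 8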;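 further: Pro5 are CHO cells carrying HIG-tagged alpha-DG that lacks glycosylation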
Yeast superoxide = reduction of superoxide in aged yeast, primary screen, HTS | 0.18% of 330,000 active | superoxide response (% of plate mean), % at 10 µM | S. cerevisiae aged cells, superoxide DHE fluorescence; active compounds read low | AID 2690, 2010;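 active means superoxide response under a set limit, about three screen SD below normal, cut at about 65% in these data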;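 further: yeast aged for seven days with compound at 30 °C before DHE staining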
MPTP inh = mitochondrial permeability transition pore inhibitors, primary screen, biochemical, isolated mouse mitochondria, absorbance; Ca2+ swelling absorbance, 30 min; inhibition, % at 10 µM; 1.4% of 360,000 active;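 active means inhibition of 50% or more, scaled per plate between neutral and stimulator controls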
Mot1-301 SUMO = yeast Mot1-301 growth rescue at high temperature, primary screen, SUMOylation pathway inhibitor project, S. cerevisiae, ATP luminescence, 38.5C; 1% of 320,000 active; growth rescue, % at 18.8 µM; S. cerevisiae Mot1-301 growth rescue; percent above DMSO median, 100 means doubled; AID 2716, 2010;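 active means every valid replicate shows activation above 250% relative to neutral control wells; inactive means the rest, any valid replicate at or below 250%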
Rh123 counter = fluorescence retest of MPTP screen hits in isolated mitochondria, single concentration; shares compounds with MPTP inh; membrane potential, Rhodamine 123 fluorescence; inhibition, % at 10 µM; 78% of 5,000 active; AID 624504, 2012; in the data active means inhibition above about 22%
MPTP abs DR = mitochondrial permeability transition pore inhibitors, dose response, biochemical, absorbance, uHTS hits. shares compounds with MPTP inh. 58% of 780 active. AID 651561, 2012. isolated mitochondria swelling. IC50, µM; in the data active means IC50 below about 20 µM
MPTP counter DR = fluorescent counter-screen in isolated mitochondria, dose response, counter-screen for MPTP inhibitor project, biochemical, fluorescence, uHTS hits; shares compounds with MPTP inh; isolated mitochondria counterscreen, fluorescence read-out; IC50, µM; 49% of 780 active; AID 651564, 2012; in the data active means IC50 below about 80 µM
Numbers stand for hits; - = inactive; . = not tested or not shown.

SMILES	H9c2 protect	FAS-TE inh	aDG glyco up	Yeast superoxide	MPTP inh	Mot1-301 SUMO	Rh123 counter	others
O=C(Nc1cc(Cl)ccc1Cl)c1ccco1	-	-	-	-	-	-	.
COc1ccc(CC(=O)N(Cc2ccccc2)c2ccc(C)cc2)cc1OC	-	-	-	-	-	-	.
Fc1ccc(NC(=S)N2CCCN(c3ccc(C(F)(F)F)cn3)CC2)c(F)c1	-	-	-	-	71.2	-	44.5
Cc1nnc(SCC(=O)NC(C)(C)C)n1NCc1ccc(N(C)C)cc1	-	-	-	-	-	-	.
COc1ccc(NC(=O)c2ccc(-c3ccc(-c4noc(C)n4)cc3C)cc2)cc1N1CCN(C)CC1	-	-	-	-	81	-	-
Cc1csc(NC(=O)Nc2cccc(Cl)c2)n1	-	-	-	-	91.9	-	75.2
Cc1ccc(NC(=O)c2ccncc2)cc1S(=O)(=O)N(C)C	-	-	-	-	-	-	.
COc1ccc(CN(C)S(=O)(=O)c2nnc(NC(=O)c3cccc(F)c3)s2)cc1	-	-	-	-	54.3	-	80.9
COc1ccc(Cn2nnnc2C(c2ccc(C)cc2)N2CCN(C3CCCC3)CC2)cc1 (stereo not given)	-	-	-	-	77.1	-	-	MPTP abs DR=-;MPTP counter DR=-
C=CCN1C(=O)S/C(=C/c2ccc(Sc3nc4ccccc4[nH]3)o2)C1=O	-	-	-	-	91	-	88
Cc1ccc2c(c1)c1c(n2CC(O)CNC2CCCCC2)CCCC1 (stereo not given)	-	-	-	-	80	-	-
FC(F)Oc1ccc(NC(=S)NNc2ccnc3cc(Cl)ccc23)cc1	-	-	-	-	101	-	65
Cc1sc2ncnc(N3CCN(CCOc4ccc(Cl)cc4)CC3)c2c1C	-	-	-	-	100.2	-	101.8
CCCCn1c(NC(=O)c2ccccc2)c(C#N)c2nc3ccccc3nc21	-	-	-	.	87	.	80
CCc1nc2c(OCc3ccc(C(=O)OC)cc3)cccn2c1N(C)C(=O)c1ccc(C)cc1	-	-	-	.	-	.	.
O=C(NC(CSC(=O)c1ccccc1)C(=O)O)OCc1ccccc1 (stereo not given)	-	-	-	.	-	.	.
CC1CCc2sc(C(=O)NCc3ccc(F)cc3)cc2C1 (stereo not given)	-	-	-	-	58	.	62
Cc1nnc(NC(=O)Nc2cccc(Cl)c2)s1	-	-	-	-	-	-	.
Cc1ccc2nc(-c3ccc(NS(=O)(=O)c4ccccc4)cc3)sc2c1	-	-	-	-	-	-	.
CCOc1ccc(S(=O)(=O)NCc2ccncc2)cc1	-	-	-	-	99	-	85
Cc1ccc(Cc2c(C)c(C#N)c3[nH]c4ccccc4n3c2=O)cc1	-	-	-	-	89	-	70
Cc1nc(/N=C(\N)NC(=O)c2ccccc2)nc2ccccc12	-	-	-	-	-	-	.
CCOC(=O)c1sc(N2C(=O)C(O)=C(C(=O)c3ccco3)C2c2ccc(C)o2)nc1C (stereo not given)	-	-	-	-	-	-	.
COCCNc1nc2nonc2nc1NC(C)c1ccccc1Cl (stereo not given)	-	-	-	-	75	-	96
O=C(NCc1cccc(C(F)(F)F)c1)c1cccc(S(=O)(=O)NCc2ccccc2)c1	-	-	-	-	60.0	-	71.2
O=C(CC1SC(=Nc2ccccc2)N(CCO)C1=O)Nc1ccccc1 (stereo not given)	-	-	-	-	-	-	.

Compound activity from PubChem BioAssay.
